Experimental data taken from PubChem BioAssay (NCI).
“And” between values parts separate entries of the source, which are not always exact repeats. Equal values may be shown once. This is part of a sample that, as a whole, favours compounds with a hit. Of some 79,000 tested, about 15% had one in any assay. Rule as the data show it: active = growth inhibition above about 70%; inactive = the rest.

Key:
[1] = NCI Yeast Anticancer Drug Screen. Data for the rad50 strain (AID 155);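 also: 0% = growth of vehicle-only cultures of the same strain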; details: S. cerevisiae rad50 strain growth inhibition, stronger effect = higher value; at 50.0 µM unless noted
Outline: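 Vehicle-treated cultures provide the reference for the growth inhibition reported for compound-exposed, repair-deficient yeast.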

[2] = NCI Yeast Anticancer Drug Screen. Data for the mec2-1 strain (AID 157); details: S. cerevisiae mec2-1 strain, stronger effect = higher value; at 50.0 µM unless noted
Outline: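 mec2-1 yeast strain, carrying an alteration in DNA damage repair or cell cycle control, was exposed to compounds; growth inhibition was measured relative to vehicle-treated controls.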

[3] = NCI Yeast Anticancer Drug Screen. Data for the sgs1 mgt1 strain (AID 161);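 also: 0% = growth of cultures given vehicle only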; details: S. cerevisiae sgs1 mgt1 strain, stronger effect = higher value; at 50.0 µM unless noted
Outline: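 This yeast growth screen uses a strain with defined DNA-repair lesions; compound-treated growth is compared with vehicle-treated growth.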

[4] = NCI Yeast Anticancer Drug Screen. Data for the cln2 rad14 strain (AID 165);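 also: 0% = growth equal to vehicle treated cultures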; details: S. cerevisiae cln2 rad14 strain, stronger effect = higher value; at 50.0 µM unless noted
Outline: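 Yeast carrying cln2 and rad14 alterations (cell cycle control and DNA damage repair) were exposed to compounds. Growth inhibition was measured against vehicle-treated controls.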

[5] = NCI Yeast Anticancer Drug Screen. Data for the bub3 strain (AID 167); details: S. cerevisiae bub3 mutant strain, stronger effect = higher value; at 50.0 µM unless noted
Outline: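 Mutant yeast screening strain plus compound; vehicle-treated cultures serve as the 0% inhibition reference.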

[6] = NCI Yeast Anticancer Drug Screen. Data for the mlh1 rad18 strain (AID 175); details: S. cerevisiae mlh1 rad18 strain growth inhibition, stronger effect = higher value; at 50.0 µM unless noted
Outline: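 Growth inhibition of the yeast strain was measured after compound exposure and expressed relative to vehicle-treated controls. The strain carries defined defects in DNA damage repair.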

Measured: growth inhibition

Nc1nc(=O)[nH]c(=O)[nH]1
inactive: [1] -5% | [2] -0.4% | [3] -7.05% | [4] -28.9% | [5] -14.6% | [6] 16.9%

CCN1C(=O)C(=O)C(c2ccccc2)(c2ccccc2)C1=O
inactive: [1] -6.3% | [2] -3.65% | [3] -4.65% | [4] -21.6% | [5] 2.9% | [6] 46.9%

CC(=O)c1cccc(NC(=O)Nc2ccc(F)c([N+](=O)[O-])c2)c1
inactive: [1] 7.3% | [2] 22.9% | [3] 21.9% | [4] 3.25% | [5] 36.5% | [6] 2.75%

CN1C2=NCCN2C(=O)c2cc(Cl)ccc21
inactive: [1] 1.05% | [2] -21.9% | [3] 15.6% | [4] 8.65% | [5] 13.7% | [6] 9.9%

Cc1ccc(S(=O)(=O)N(C)c2ccc3c(c2)C(=O)c2ccccc2-3)cc1
inactive: [1] 20.6% | [2] 14.2% | [3] 37% | [4] -44.5% | [5] 56% | [6] 26.4%

N#Cc1ccc(Nc2cnc3cc(N)ccc3n2)cc1
inactive: [1] 38.6% | [2] -10.2% | [3] 13.6% | [4] 18% | [5] 12.8% | [6] 34.6%

Fc1ccc2c(c1)SC1Oc3ccccc3-c3c1c-2nn3-c1ccccc1 (stereo not given)
inactive: [1] -5.45% | [2] -7.45% | [3] -17.4% | [4] 8.8% | [5] -11.1% | [6] -2.6%

CC(C)CN(CC(C)C)C(=O)c1ccccc1
inactive: [1] 2.3% | [2] 8.2% | [3] 1.1% | [4] 8.85% | [5] 4.9% | [6] 2.4%

CC(Br)C(=O)NC(CC(N)=O)C(=O)O (stereo not given)
inactive: [1] 1.8% and -8.25% | [2] -15.6% and -16.1% | [3] -9.15% | [4] 4.2% | [5] -14.7% | [6] 23% and -17.1%

Cc1c(Cl)cc(Cl)c2c1C(=O)CC(C)O2 (stereo not given)
inactive: [1] 20.4% | [2] 7.4% | [3] -0.4% | [4] -17.2% | [5] -14.5% | [6] 18.8%

C/C(CC1(O)C(=O)Nc2ccccc21)=N\O (stereo not given)
inactive: [1] -1.95% and -34.7% | [2] -8.5% and -46.1% | [3] -30.6% | [4] 8.6% | [5] -16.2% | [6] 6.55% and -10%

CC(=O)N(C(C)=O)N1C(=O)CSC1=S
inactive: [1] -11.1% | [2] -35% | [3] -21.8% | [4] -3.4% | [5] 17.4% | [6] -7.2%

COc1ccc(C(c2cc3c(cc2O)OCO3)N2CCN(C(c3ccc(OC)c(OC)c3)c3cc4c(cc3O)OCO4)CC2)cc1OC (stereo not given)
inactive: [1] -3% | [2] 1.05% | [3] 1.6% | [4] 17.4% | [5] 2.2% | [6] -17.1%

S=C(NCc1cccc(Cl)c1)Nc1ccccc1
inactive: [1] -4.65% | [2] 27.9% | [3] 14.2% | [4] -24.9% | [5] 29.6% | [6] 24.4%

O=C(O)Cc1ccc(-c2cn3c(n2)sc2ccccc23)cc1
inactive: [1] 58.1% | [2] 22.3% | [3] 0.05% | [4] 5.45% | [5] 24.8% | [6] 16.4%

CCCCOC(=O)CC(O)C(=O)OCCCC (stereo not given)
inactive: [1] 39.1% | [2] -4.45% | [3] -17.5% | [4] -61.2% | [5] -29.9% | [6] -11%

S=c1[nH]nc2scnn12
inactive: [1] -2.85% | [2] 3.55% | [3] 4.25% | [4] -45.5% | [5] 7.4% | [6] -9.3%

O=C1CN2CCC1C/C2=C\c1ccnc2c(Cl)cc(Cl)cc12 (stereo not given)
inactive: [1] 7.75% | [2] -7.55% | [3] -0.9% | [4] -3.4% | [5] -12% | [6] 19.2%

COc1cc(CC(=O)O)ccc1OC(C)=O
inactive: [1] 4.15% | [2] 2.65% | [3] -16.8% | [4] -25.1% | [5] 1.25% | [6] -5.75%

CN(C)Cc1cc(C(=O)/C=C/c2ccc(Cl)c(Cl)c2)cc(CN(C)C)c1O
inactive: [1] -1.95% | [2] -14.4% | [3] 6.3% | [4] 31.9% | [5] 2.15% | [6] -3.3%
